We go through 37 compounds from ChEMBL document CHEMBL3433997, “St. Jude Leishmania screening dataset” (2016).

Molecules are shown by their SMILES.

Common to all, as to format: functional
Assay [1] concerns the target Solute carrier family 2, facilitated glucose transporter member 1 (Homo sapiens) (UniProt P11166). Put plainly: ST_JUDE_LEISH: Cytotoxicity at 2uM final concentration against transgenic Leishmania Mexicana promastigotes LmGLUT1 that are glucose transport deficient and complemented with the human glucose transporter GLUT1. Activity is measured by DNA content using SYBR green in vitro.

The target in assay [2] is Hexose transporter 1 (Plasmodium falciparum) (UniProt O97467). Put plainly: ST_JUDE_LEISH: Cytotoxicity at 2uM final concentration against transgenic Leishmania Mexicana promastigotes LmPfHT that are glucose transport deficient and complemented with the Plasmodium falciparum hexose transporter. Activity is measured by DNA content using SYBR green in vitro.
Assay [3] concerns the target Glucose transporter (Leishmania mexicana) (UniProt O61059). Put plainly: ST_JUDE_LEISH: Cytotoxicity at 2uM final concentration against transgenic Leishmania Mexicana promastigotes LmGT2 that are glucose transport deficient and complemented with the L. Mexicana glucose transporter 2. Activity is measured by DNA content using SYBR green in vitro.

Sequence of Solute carrier family 2, facilitated glucose transporter member 1 (Homo sapiens) (P11166 whole entry): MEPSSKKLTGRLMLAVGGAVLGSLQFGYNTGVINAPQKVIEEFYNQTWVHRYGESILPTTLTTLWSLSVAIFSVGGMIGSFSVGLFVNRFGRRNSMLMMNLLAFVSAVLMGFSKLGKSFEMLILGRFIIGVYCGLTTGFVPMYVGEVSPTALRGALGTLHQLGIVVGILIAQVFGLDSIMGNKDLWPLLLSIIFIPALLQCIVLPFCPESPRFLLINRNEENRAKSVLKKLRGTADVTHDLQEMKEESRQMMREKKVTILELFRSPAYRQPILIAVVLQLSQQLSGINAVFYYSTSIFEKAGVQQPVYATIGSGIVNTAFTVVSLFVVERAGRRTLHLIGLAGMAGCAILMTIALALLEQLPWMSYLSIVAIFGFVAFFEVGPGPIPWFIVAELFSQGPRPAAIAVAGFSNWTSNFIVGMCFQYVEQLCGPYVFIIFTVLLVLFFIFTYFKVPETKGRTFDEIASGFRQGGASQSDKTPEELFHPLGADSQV

The term inhibition denotes the change of the read-out against control, counted positive when it falls. In the case of `CN1CCC(NCc2ccc(-c3ccc(C(F)(F)F)cc3)cc2)CC1`, the values for the inhibition in assay [1], in assay [2] and in assay [3] were -0.71%, -0.76% and 0.62%, respectively.

As to `CN(C)Cc1cccc(-c2ccc(NC(=O)c3ccc4c(=O)n(C5CCCCC5)cnc4c3)cc2)c1`, the inhibition amounted to 76% in assay [1], 80.4% in assay [2] and 79.8% in assay [3].

`O=C(CCc1ccccc1)NC(c1ccc(Cl)cc1)c1ccc2cccnc2c1O` (stereo unspecified): the inhibition in assay [1] was -0.41%; in assay [2], 1.91%; in assay [3] it was 3.42%.

Take `C=C(C)CSc1nc2c(c(=O)n1CCc1ccccc1)C1(CCCC1)Cc1ccccc1-2`: the inhibition in assay [1] is 5.95%; in assay [2] it was 5.36%; in assay [3], 5.02%.

As for `CCc1c(CCNCCCCCCNCCc2ccccc2)ccc(OC)c1OC`, the inhibition in assay [1] came to 4.61%; in assay [2] it was 5.04%; in assay [3], 2.63%.

Take `NC1CCN(Cc2cccc(-c3ccc(-c4nc5cc(C(F)(F)F)ccc5[nH]4)cc3)c2)C1` (stereo unspecified): the inhibition turned out to be 0.52% in assay [1], 5.22% in assay [2] and 2.71% in assay [3].

Turning to `O=C(Nc1ccc2c(c1)CCNCC2)c1ccc(-c2ccc(Cl)cc2)cc1`, the results for the inhibition in assay [1], in assay [2] and in assay [3] were 58.3%, 104% and 109%, respectively.

Take `CN(C)Cc1ccc(-c2cc3ncnc(Nc4ccc(OCc5cccc(F)c5)c(Cl)c4)c3s2)[nH]1`: the inhibition in assay [1] amounted to 3.19%; in assay [2] it was 2.49%; in assay [3], 1.76%.

Turning to `COc1ccc(CNCc2ccsc2)cc1-c1ccc(OC)c(S(=O)(=O)NCCN2CCCC2)c1`, the inhibition in assay [1] is 1.22%; in assay [2], 1.92%; in assay [3] it was -1.86%.

For the compound `O=C(/C=C/c1ccc(Cl)c(Cl)c1)N1CCC(C(O)CN2CCC(c3c[nH]c4ccccc34)CC2)CC1` (stereo unspecified), the inhibition in assay [1] was determined as 2.18%; in assay [2], 1.82%; in assay [3], 0.09%.

As for `O=S(=O)(Nc1ccc2nccc(N3CCNCC3)c2c1)c1ccc(-c2ccccc2)cc1`, the inhibition was found to be 0.86% in assay [1], 1.12% in assay [2] and 0.59% in assay [3].

Consider `N=C(N)NC(=O)Nc1ccc(Cl)c(C(F)(F)F)c1`, for which the inhibition in assay [1] is 1.17%; in assay [2], 2.97%; in assay [3] it was 1.44%.

For `CCCNc1ccc2nccc(CCN3CCC(NCc4ccc5c(n4)NC(=O)CS5)CC3)c2n1`, the inhibition came to 3.5% in assay [1], 2.84% in assay [2] and 8.69% in assay [3].

In the case of `CN1CCC(NCc2cccc(-c3ccc(S(=O)(=O)NCc4ccccc4)c(F)c3)c2)CC1`, the inhibition in assay [1] stood at 2.09%; in assay [2], 3.75%; in assay [3] it was 4.35%.

Regarding `Cc1onc(-c2ccccc2)c1-c1nc(NC2CCCC(C)C2)no1` (stereo unspecified), the inhibition was 2.36% in assay [1], -1.49% in assay [2] and 3.54% in assay [3].

On to `CO/C(=C\C=C\c1cc2cc(Cl)c(Cl)cc2[nH]1)C(=O)NCCCNC12CC3CC(CC(C3)C1)C2`, for which the inhibition in assay [1] came out at 3.15%; in assay [2] it was 1.55%; in assay [3], 0.89%.

As for `CCn1c(C)cc(C=C2SC(=Nc3ccccc3)NC2=O)c1C`, the figures for the inhibition in assay [1], in assay [2] and in assay [3] were 6.88%, 4.18% and 2.93%, respectively.

With `COc1ccc2nccc(N3CCC(SCCNCc4ccc5c(n4)NC(=O)CS5)C3)c2n1` (stereo unspecified), the inhibition in assay [1] is -1.38%; in assay [2] it was -0.72%; in assay [3], 0.51%.

Take `COc1ccc2nc(N3CCN(C(=O)OC(C)(C)C)CC3)nc(NCCCc3ccccc3)c2c1`: the inhibition is 28.4% in assay [1], 23.1% in assay [2] and 8.03% in assay [3].

For the compound `N#Cc1ccc(N[C@@H](CC2CCCCC2)C(=O)Nc2ccc(-c3ccccc3)cc2)c2ccccc12`, the inhibition in assay [1] was 2.38%; in assay [2], 3.08%; in assay [3], 3.75%.

Regarding `CN1CCN(CC2(Nc3nccc(NCCc4cn(C)c5ccccc45)n3)CCCCC2)CC1`, the inhibition was 0.99% in assay [1], 1.78% in assay [2] and -1.09% in assay [3].

With `Cc1cc(C)cc(N2C(N)=NC(N)=NC2(C)C)c1`, the inhibition in assay [1] was determined as 7.13%; in assay [2], 5.93%; in assay [3], 5.97%.

As for `Cc1[nH]c2ccc(-c3ccc(N(C)C)cc3)cc2c(=O)c1Cl`, the inhibition worked out at 2.49% in assay [1], 3.7% in assay [2] and 2.73% in assay [3].

Turning to `O=C(O)/C=C/c1cccc(F)c1F`, the inhibition was 1.29% in assay [1], 1.5% in assay [2] and 2.66% in assay [3].

Consider `CCOC(=O)N[C@@H]1CN[C@@H](C#Cc2cc3c(Nc4ccc(OCc5cccc(F)c5)c(Cl)c4)ncnc3s2)C1`, for which the inhibition in assay [1] is -1.82%; in assay [2], 0.54%; in assay [3], 0.09%.

`CN(C)CCNC(=O)N1CCCN(c2ncnc3cc(-c4ccc(Cl)cc4)sc23)CC1`: the inhibition is -0.35% in assay [1], -1.89% in assay [2] and 0.1% in assay [3].

Turning to `Nc1nc(N)c2c3c(ccc2n1)CCC3`, the results for the inhibition in assay [1], in assay [2] and in assay [3] were 0.87%, 1.48% and 1.24%, respectively.

In the case of `OCCN1CCN(c2nc(Nc3cccc(F)c3)c3cnn(-c4ccccc4)c3n2)CC1`, the inhibition is 3.91% in assay [1], 0.94% in assay [2] and -2.4% in assay [3].

With `CCCCCCN1CCCN(Cc2ccc(C(=O)Nc3ccc(Cl)cc3)cc2)CC1`, the inhibition in assay [1] was 12.3%; in assay [2], 13.8%; in assay [3], 12.5%.

For the compound `COc1ccc(C2CCC(NCCCCNC(=O)c3ccc(NC(=O)c4ccc(Cl)cc4)cc3)CC2)cc1` (stereo unspecified), the results for the inhibition in assay [1], in assay [2] and in assay [3] were 1.37%, 4.07% and 4.39%, respectively.

Consider `CCOCc1cn(CC(=O)c2ccc(-c3ccccc3)cc2)c(C)nc1=N`, for which the results for the inhibition in assay [1], in assay [2] and in assay [3] were -1.07%, -0.82% and -0.84%, respectively.

Turning to `CC[C@H](NC(=O)c1c(N)c(-c2sccc2Cl)nc2ccccc12)c1ccccc1`, the values for the inhibition in assay [1], in assay [2] and in assay [3] were 3.8%, 0.64% and 1.74%, respectively.

For the compound `CN1CCN(c2ccc(Cl)cc2NC(=O)C2COc3ccccc3O2)CC1` (stereo unspecified), the inhibition is 0.88% in assay [1], 1.77% in assay [2] and -1.34% in assay [3].

For the compound `Cc1cc2ncn(-c3nccc(NCc4ccc(F)cc4)n3)c2cc1C`, the values for the inhibition in assay [1], in assay [2] and in assay [3] were -0.72%, -1.37% and -0.57%, respectively.

Turning to `Cc1cc(N[C@@H](CC(C)C)C(=O)Nc2ccccc2)nc(NCCc2ccccc2)n1`, the inhibition turned out to be 3.68% in assay [1], 2.93% in assay [2] and 0.92% in assay [3].

Consider `COc1ccc(CNCc2cccc(-c3csc(-c4nc5ccccc5[nH]4)c3)c2)cc1`, for which the inhibition in assay [1] is -1.65%; in assay [2] it was -1.34%; in assay [3] it was 2.49%.

Consider `COc1ccc(NC(=O)[C@H](C)Nc2cc(C)nc(NCC3CCCCC3)n2)cc1`, for which the inhibition in assay [1] came out at 5.31%; in assay [2], 3.39%; in assay [3], 3%.
